Data on 59 molecules can be found in PubChem BioAssay AID1851 (National Center for Advancing Translational Sciences (NCATS), 2009).

In all, about 16,000 compounds went through this assay and about 5,100 (32%) were called active. Another 25% or so got no clear call; they are omitted. The list shows a part of the results. A number with no mark means an inactive call. Calls follow the shape of the dose curve; as a rule, active = well fitted curve in the direction sought with a large enough effect; inconclusive = small, poorly fitted or top-dose-only effect, or effect the other way; inactive = no such curve, though single readings can be large or run the other way.

By AC50 is commonly meant the concentration at which the activity in the assay is half-maximal.
% is scaled to controls: 0 for no effect and ±100 for the full control effect.

The target in this test is Cytochrome P450 3A4 (Homo sapiens) (UniProt P08684). Description: Cytochrome panel assay with activity outcomes. The conditions noted are these: recombinant CYP, pro-luciferin dealkylation, luminescence, p450-cyp3a4; series mostly up to 57.1 µM.
Cytochrome P450 3A4 (Homo sapiens), sequence (P08684 whole entry, looked up): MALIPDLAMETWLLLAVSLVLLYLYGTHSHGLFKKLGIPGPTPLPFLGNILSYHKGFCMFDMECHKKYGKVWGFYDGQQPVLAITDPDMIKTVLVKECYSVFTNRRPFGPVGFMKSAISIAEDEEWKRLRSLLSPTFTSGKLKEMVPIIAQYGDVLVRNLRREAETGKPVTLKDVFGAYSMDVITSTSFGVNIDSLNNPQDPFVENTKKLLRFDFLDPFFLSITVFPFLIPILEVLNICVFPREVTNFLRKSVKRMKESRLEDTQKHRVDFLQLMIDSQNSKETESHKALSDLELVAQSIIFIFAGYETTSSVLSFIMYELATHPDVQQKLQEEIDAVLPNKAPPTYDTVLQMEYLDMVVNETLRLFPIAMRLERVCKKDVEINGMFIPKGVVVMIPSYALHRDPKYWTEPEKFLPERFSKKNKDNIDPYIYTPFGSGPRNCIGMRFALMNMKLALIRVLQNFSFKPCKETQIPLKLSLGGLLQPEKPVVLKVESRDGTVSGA
Regarding `COC(=O)[C@@]1(Cc2ccc(OC)cc2)[C@H]2c3cc(C(=O)N4CCCC4)n(CCc4c[nH]c5cc(F)ccc45)c3C[C@H]2CN1C(=O)c1ccccc1`, the AC50 is 1260 nM (active).

On to `COC(=O)[C@@]1(Cc2ccc(F)cc2)[C@H]2c3cc(C(=O)N4CCCC4)n(CCc4c[nH]c5ccccc45)c3C[C@H]2CN1C(=O)c1ccccc1`, for which the AC50 is 1000 nM (active).

For the molecule `COC(=O)[C@@]1(Cc2ccc(OC)cc2)[C@H]2c3cc(C(=O)N4CCCC4)n(CCc4c[nH]c5ccc(O)cc45)c3C[C@H]2CN1C(=O)c1ccccc1`, the half-maximal activity concentration (AC50) is 1580 nM (active).

Consider `CCOc1cc(C#N)c(NC(=O)c2cccnc2)cc1OCC`, for which the AC50 was 12600 nM (active).

In the case of `O=C(O)CCNc1ccccc1C(=O)O`, the activity, negative = inhibition is -9.69% [at 11.4 µM].

Turning to `COC(=O)c1c(NC(=O)Cn2cc([N+](=O)[O-])cn2)sc2c1CCC2`, the concentration at half-maximal activity (AC50) is 14100 nM (active).

For the molecule `O=C(Nc1ccccc1N1CCOCC1)c1ccccc1[N+](=O)[O-]`, the AC50 result was “inactive”.

Regarding `COc1ccc(Br)c2c1C[C@H](C(=O)O)CC2`, the activity, negative = inhibition is -12.7% [at 11.4 µM].

In the case of `CCNc1ncc2nc(-c3ccccc3)c(=O)n(C3CC3)c2n1`, the AC50 entry was “inactive”.

For the molecule `N[C@](CC1c2ccccc2Oc2ccccc21)(C(=O)O)[C@@H]1C[C@@H]1C(=O)O`, the AC50 entry is “inactive”.

For the molecule `Clc1ccc(CSc2nnc(-c3cccnc3)o2)cc1`, the AC50 is 3160 nM (active).

`CCOC(=O)c1c(NC(=O)Cn2cc([N+](=O)[O-])cn2)sc2c1CCC2`: the AC50 was 10000 nM (active).

Regarding `Cc1ccccc1-c1cncnc1NCc1ccccc1`, the AC50 is 316 nM (active).

In the case of `c1ccc(CNc2ccnc(-c3ccc4c(c3)OCO4)n2)cc1`, the half-maximal activity concentration (AC50) is 794 nM (active).

In the case of `FC(F)(F)c1ccccc1-c1cncnc1NCc1cccnc1`, the AC50 is 631 nM (active).

For the molecule `Cc1ccccc1-c1cncnc1NCc1cccnc1`, the AC50 was 631 nM (active).

As to `CC[N+](CC)(CC)CCOc1cccc(OCC[N+](CC)(CC)CC)c1OCC[N+](CC)(CC)CC`, the AC50 entry is “inactive”.

On to `COc1ccccc1CNc1ncncc1-c1ccccc1C(F)(F)F`, for which the AC50 was 79.4 nM (active).

For the molecule `CN(C)C=Nc1ccc2nn(-c3ccccc3)nc2c1`, the activity, negative = inhibition was -3.41% [at 2.29 µM].

In the case of `Cc1ccn2c(NC(=O)c3ccccc3)c(-c3cccs3)nc2c1`, the AC50 is 7940 nM (active).

As for `COc1cccc(Nc2nc(-c3ccc(O)cc3)cs2)c1`, the AC50 is 7080 nM (active).

Take `Cc1cccc(CNc2ncncc2-c2ccccc2Cl)c1`: the AC50 is 200 nM (active).

As to `Cc1cccc(CNc2ncncc2-c2ccccc2C)c1`, the AC50 is 398 nM (active).

In the case of `O=C(O)COC(=O)Cc1ccccc1Nc1c(Cl)cccc1Cl`, the AC50 result was “inactive”.

Turning to `O=C(CNC(=O)c1ccco1)OCc1c(F)cccc1Cl`, the activity, negative = inhibition is -10.2% [at 2.29 µM].

For the molecule `O=C(N/N=C1/C[C@@H](O)[C@@H](O)[C@@H]2[C@@H]3C(=O)N(Cc4ccccc4)C(=O)[C@H]3CC[C@H]12)OCc1ccccc1`, the activity, negative = inhibition is -21.6% [at 11.4 µM].

On to `N[C@@H](CSCc1ccccc1)C(=O)O`, for which the activity, negative = inhibition was -6.14% [at 11.4 µM].

Regarding `CCC(C(=O)c1ccccc1)N(C(=O)c1ccccc1Cl)N1C(=O)C2C3C=CC(C3)C2C1=O` (centres undefined), the AC50 is 891 nM (active).

As for `CCOC(=O)c1sc(NS(=O)(=O)c2ccccc2)nc1C`, the AC50 entry was “inactive”.

Consider `c1ccc(CSc2nnc(-c3sccc3-n3cccc3)o2)cc1`, for which the AC50 was 15800 nM (active).

For the molecule `Oc1c(C(O)(c2ccccc2)c2ccc3ccccc3c2O)ccc2ccccc12`, the activity, negative = inhibition was -13.3% [at 11.4 µM].

Take `O=C(CCN1CCCCC1)c1csc2ccccc12`: the activity, negative = inhibition is -13.8% [at 11.4 µM].

Take `CCOC(=O)CSC1=C(C#N)C(c2sccc2C)C(C(C)=O)=C(C)N1` (centres undefined): the activity, negative = inhibition is 19% [at 2.29 µM].

Consider `COc1ccc2[nH]cc(CCNc3ccnc(-c4ccccc4C(F)(F)F)n3)c2c1`, for which the AC50 was 2000 nM (active).

As to `c1cncc(CNc2ccnc(-c3ccc4c(c3)OCO4)n2)c1`, the AC50 was 1000 nM (active).

As to `CCN1C(=O)[C@@H]2[C@H]3C(=CC[C@@H]2C1=O)C1(OCCCO1)[C@H]1O[C@@H]1[C@H]3O`, the activity, negative = inhibition was -21.4% [at 11.4 µM].

With `COc1ccc(CNc2ncncc2-c2ccccc2C(F)(F)F)c(OC)c1`, the AC50 was 316 nM (active).

In the case of `CCCOc1ccc(C(=O)NC(=S)Nc2nc3ccc(C)cc3s2)cc1`, the activity, negative = inhibition is 13.6% [at 2.29 µM].

`Cc1cc(-c2c(C)[nH]n(-c3ccccc3)c2=O)n(-c2ccccc2)n1`: the activity, negative = inhibition is -9.49% [at 11.4 µM].

On to `COCCCn1nnnc1SCC(=O)N1CCCC1`, for which the AC50 result was “inactive”.

With `CN(C)Cc1ccccc1-c1cncnc1NCc1cccnc1`, the half-maximal activity concentration (AC50) was 1580 nM (active).

Consider `COc1ccc2[nH]cc(CCNc3ccnc(-c4ccccc4C)n3)c2c1`, for which the AC50 is 3160 nM (active).

Consider `COC(=O)c1cccc(C(=O)Nc2ccc(C)cc2)n1`, for which the half-maximal activity concentration (AC50) was 12600 nM (active).

On to `COc1ccc2[nH]cc(CCNc3ccnc(-c4ccccc4Cl)n3)c2c1`, for which the AC50 is 2000 nM (active).

For the molecule `Clc1cccc(CSc2nnc(-c3sccc3-n3cccc3)o2)c1`, the AC50 is 8910 nM (active).

Take `Cc1ccc(NC(=O)NNC(=O)Cn2nc(-c3ccccc3)c(-c3ccccc3)c(C#N)c2=O)cc1`: the activity, negative = inhibition was 26.4% [at 0.457 µM].

`c1csc(CNc2ccnc(-c3ccc4c(c3)OCO4)n2)c1`: the AC50 was 1000 nM (active).

For `COc1ccc2cc(C)c3nnc(SCC(=O)Nc4nc(-c5ccccc5)cs4)n3c2c1`, the AC50 was 2240 nM (active).

With `Clc1ccc(CSc2nnc(-c3sccc3-n3cccc3)o2)cc1`, the AC50 is 6310 nM (active).

With `NC(N)=NC[C@@H]1COC2(CCCCC2)O1`, the AC50 entry is “inactive”.

With `CSc1ccc(CNc2ccc(C)c(C)c2)cc1`, the AC50 was 12600 nM (active).

With `Cc1cccc(CNc2ncncc2-c2ccccc2C(F)(F)F)c1`, the half-maximal activity concentration (AC50) is 79.4 nM (active).

On to `C/C(=N\OC(=O)c1ccc(F)cc1)c1nccs1`, for which the AC50 entry is “inactive”.

With `CCN(CC)C(=O)C1=C(C)NC(=S)NC1c1cn(-c2ccccc2)nc1-c1ccc(Cl)cc1` (centres undefined), the AC50 is 7080 nM (active).

As for `S=C(NCc1ccco1)N1CCN(Cc2ccco2)CC1`, the activity, negative = inhibition is -5.09% [at 2.29 µM].

For `CCOC(=O)c1cnc(-c2ccccc2)nc1Oc1ccc(Cl)cc1`, the AC50 result was “inactive”.

For the molecule `COc1ccc(-n2c(CNc3ccc(C)cc3)nnc2SCC(=O)Nc2nc(-c3ccccc3)cs2)cc1`, the AC50 was 3160 nM (active).

As to `Nc1ccc(N2C(=O)c3ccccc3C2=O)c(Cl)c1`, the AC50 is 15800 nM (active).

`C=CCNC(=O)CC(=O)N/N=C/c1cccc(Br)c1`: the AC50 entry is “inactive”.
